The target of experiment [1] is Paired box protein Pax-6 (Homo sapiens) (UniProt P26367). Nature of the experiment: ATG_Pax6_CIS: Attagene CIS-FACTORIAL HepG2 Assay for human Paired Box 6 (PAX6) (AID 2282956). Conditions: HepG2 CIS-FACTORIAL PAX6 reporter transcription, RNA readout; actives raise or lower the signal. Put shortly:
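Read-out is reporter transcript level, measured by RT-PCR with fluorescent primer extension and capillary electrophoresis after 24 h dosing of transfected HepG2 cells. Activity in either direction fitted relative to DMSO control.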

The nature of experiment [2]: ATG_PXRE_CIS: Attagene CIS-FACTORIAL HepG2 Assay for human Pregnane X Receptor Element (PXRE) (AID 2282957). As to conditions: HepG2 Attagene CIS-FACTORIAL PXRE reporter, mRNA; actives raise or lower the signal. Put shortly: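 Fluorescent capillary electrophoresis of amplified reporter cDNA gave the signal, collected 24 h after dosing HepG2 cells that held transfected cis-element reporter constructs.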

Experiment [3] is described as follows: ATG_PPRE_CIS: Attagene CIS-FACTORIAL HepG2 Assay for human Peroxisome Proliferator-activated Response Element (PPRE) (AID 2282958). Conditions: HepG2 PPRE cis-element reporter, Attagene transcription factor profiling; actives raise or lower the signal. Put shortly:
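Transcript-level reporter induction in transfected HepG2 cells after 24 h chemical exposure, quantified by fluorescence from RT-PCR products separated by capillary electrophoresis.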

Experiment [4] in a line: ATG_RORE_CIS: Attagene CIS-FACTORIAL HepG2 Assay for human RAR-related Orphan Receptor Element (RORE) (AID 2282959). As to conditions: HepG2 Attagene cis-factorial RORE reporter, mRNA; actives raise or lower the signal. In a few lines:
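Multiplexed reporter assay measuring mRNA induction from a cis promoter element in transiently transfected HepG2 cells after 24 h treatment. Detection via RT-PCR and capillary electrophoresis fluorescence; DMSO serves as baseline.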

Experiment [5] is described as follows: ATG_Sox_CIS: Attagene CIS-FACTORIAL HepG2 Assay for human SRY-box transcription factor (SOX) (AID 2282960). Conditions: HepG2 Attagene cis-factorial SOX reporter, mRNA; actives raise or lower the signal. In a few lines: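 Cells were transfected with reporter constructs under cis-regulatory promoters, then exposed to chemicals for 24 h. Reporter transcripts were quantified by fluorescence after RT-PCR and capillary electrophoresis; activity was fitted in both directions against DMSO.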

The target of experiment [6] is Transcription factor Sp1 (Homo sapiens) (UniProt P08047). Nature of the experiment: ATG_Sp1_CIS: Attagene CIS-FACTORIAL HepG2 Assay for human Specificity Protein 1 (Sp1) (AID 2282961). As to conditions: HepG2 Sp1 cis-reporter transcription, actives raise or lower the signal. In a few lines: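 Measures mRNA induction of an Sp1-linked reporter in HepG2 cells 24 h post-dosing. Multiplexed reporters read by RT-PCR and capillary electrophoresis; DMSO serves as negative control and baseline.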
Sequence of Transcription factor Sp1 (Homo sapiens) (P08047 whole entry, looked up): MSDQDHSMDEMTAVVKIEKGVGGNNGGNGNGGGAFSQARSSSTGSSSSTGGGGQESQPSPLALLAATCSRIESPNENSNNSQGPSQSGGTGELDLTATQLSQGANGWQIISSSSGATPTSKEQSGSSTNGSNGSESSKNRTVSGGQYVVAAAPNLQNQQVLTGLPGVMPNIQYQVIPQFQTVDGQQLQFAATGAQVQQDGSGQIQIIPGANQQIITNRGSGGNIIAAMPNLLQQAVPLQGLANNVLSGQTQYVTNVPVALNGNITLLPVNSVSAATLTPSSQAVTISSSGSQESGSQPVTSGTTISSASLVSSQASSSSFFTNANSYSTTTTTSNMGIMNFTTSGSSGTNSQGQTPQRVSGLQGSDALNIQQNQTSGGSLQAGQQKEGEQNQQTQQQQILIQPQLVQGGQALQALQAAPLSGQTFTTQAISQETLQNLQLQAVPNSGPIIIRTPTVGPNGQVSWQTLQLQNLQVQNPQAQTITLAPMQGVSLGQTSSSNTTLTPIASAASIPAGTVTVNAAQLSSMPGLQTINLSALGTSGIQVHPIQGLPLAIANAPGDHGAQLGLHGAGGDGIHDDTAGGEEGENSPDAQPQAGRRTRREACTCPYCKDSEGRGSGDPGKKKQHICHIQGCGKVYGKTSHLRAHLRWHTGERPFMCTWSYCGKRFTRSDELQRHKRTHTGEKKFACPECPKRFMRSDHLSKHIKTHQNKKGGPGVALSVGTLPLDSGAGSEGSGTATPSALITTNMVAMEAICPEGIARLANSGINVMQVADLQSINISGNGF

Experiment [7] is described as follows: ATG_SREBP_CIS: Attagene CIS-FACTORIAL HepG2 Assay for human Sterol Regulatory Element Binding (SREBP) (AID 2282962). Conditions: HepG2 Attagene cis-factorial SREBP reporter, mRNA; actives raise or lower the signal. In a few lines:
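Endogenous SREBP activity read as cis-element-driven reporter transcript in transiently transfected HepG2, 24 h post-dosing; quantified via RT-PCR plus capillary electrophoresis of fluorescent fragments. Gain or loss of signal fitted relative to DMSO baseline.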

Experiment [8] addresses Signal transducer and activator of transcription 3 (Homo sapiens) (UniProt P40763). Nature of the experiment: ATG_STAT3_CIS: Attagene CIS-FACTORIAL HepG2 Assay for human Signal Transducer and Activator of Transcription 3 (STAT3) (AID 2282963). As to conditions: HepG2, Attagene cis-factorial STAT3 reporter transcription; actives raise or lower the signal. In a few lines: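 Readout: fluorescent reporter mRNA fragments resolved by capillary electrophoresis. Setup: HepG2 transfected with MRTUs reporting endogenous transcription-factor activity, dosed 24 h. Gain or loss of signal fitted bidirectionally against DMSO control.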

Experiment [9] can be described thus: ATG_TA_CIS: Attagene CIS-FACTORIAL HepG2 Assay for human TA Basal Promoter (AID 2282964). Conditions: HepG2 Attagene CIS-factorial TA basal promoter reporter; actives raise or lower the signal. Put shortly: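 Transfected HepG2, 24 h compound exposure; RNA → RT-PCR → FAM primer extension → HpaI cut → CE fluorescence. Gain/loss-of-signal fitted against DMSO negative control. Background-control readout.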

Experiment [10] is described as follows: ATG_TCF_b_cat_CIS: Attagene CIS-FACTORIAL HepG2 Assay for human T-Cell-Factor with beta-catenin (TCF/b-cat) (AID 2282965). As to conditions: HepG2 TCF/beta-catenin cis-reporter transcription, actives raise or lower the signal. In a few lines: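 HepG2, transient MRTU transfection, cis-element-driven reporters (endogenous TFs). 24 h compound exposure. Readout: reporter mRNA by RT-PCR + 6-FAM primer extension, HpaI digest, capillary electrophoresis. Gain/loss fit vs DMSO baseline.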

Experiment [11] in a line: ATG_TAL_CIS: Attagene CIS-FACTORIAL HepG2 Assay for human TAL Basal Promoter (AID 2282966).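 Note: background control endpoint measuring basal TAL promoter reporter mRNA not a specific factor.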 As to conditions: HepG2 Attagene cis-factorial TAL promoter reporter; actives raise or lower the signal. Put shortly:
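Transiently transfected HepG2 (cis-regulated reporter units), 24 h treatment, mRNA read by fluorescent CE after RT-PCR; bidirectional fit, DMSO baseline.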

Experiment [12] can be described thus: ATG_TGFb_CIS: Attagene CIS-FACTORIAL HepG2 Assay for human Transforming Growth Factor (TGF) (AID 2282967). As to conditions: HepG2 Attagene CIS TGFb reporter, mRNA transcription; actives raise or lower the signal. Put shortly: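 Readout: fluorescently labeled reporter cDNA fragments resolved by capillary electrophoresis after RT-PCR. Transfected HepG2 cells dosed for 24 h; endogenous TF activity at TGFB1-linked cis element; gain or loss fitted relative to DMSO.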

Experiment [13] is described as follows: ATG_VDRE_CIS: Attagene CIS-FACTORIAL HepG2 Assay for human Vitamin D Receptor Element (VDRE) (AID 2282968). As to conditions: HepG2 VDRE cis-reporter transcription, actives raise or lower the signal. Put shortly: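 Transient MRTU transfection of HepG2, 24 h compound exposure. Readout: reporter transcripts via RT-PCR and capillary electrophoresis, fluorescence. Bidirectional fit vs DMSO.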

The target in experiment [14] is X-box-binding protein 1 (Homo sapiens) (UniProt P17861). The experiment in a line: ATG_Xbp1_CIS: Attagene CIS-FACTORIAL HepG2 Assay for human X-box Binding Protein 1 (XBP1) (AID 2282972). As to conditions: HepG2 XBP1 cis-element reporter, Attagene multiplex; actives raise or lower the signal. In a few lines:
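Reporter transcripts were quantified by RT-PCR with fluorescent primer extension and capillary electrophoresis after 24 h chemical exposure. Cells: transiently transfected HepG2 carrying cis-regulated reporter constructs; data fitted bidirectionally relative to DMSO.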

A short description of experiment [15]: ATG_GAL4_TRANS: Attagene TRANS-FACTORIAL HepG2 Assay for GAL4 (Internal Marker) (AID 2282976; active = hit-call score of the fitted dose curve at least 0.9, where 1 is the maximum). As to conditions: HepG2 Attagene TRANS GAL4 internal marker reporter. Put shortly: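 HepG2 cells transiently transfected with multiplexed GAL4-UAS reporter constructs were dosed for 24 h. Reporter mRNA was measured by RT-PCR, 6-FAM primer extension, HpaI digestion and capillary electrophoresis, and gain of signal was fitted relative to DMSO.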

Experiment [16] has as its target Estrogen-related receptor gamma (Homo sapiens) (UniProt P62508). The experiment in a line: ATG_ERRg_TRANS: Attagene TRANS-FACTORIAL HepG2 Assay for human Estrogen-Related Receptor gamma (ERRg) (AID 2282977; active = hit-call score of the fitted dose curve at least 0.9, where 1 is the maximum;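 note: hits increase reporter signal over DMSO so potencies reflect activators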). As to conditions: HepG2 Attagene TRANS reporter, ERRg transactivation. Put shortly: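 Exogenous NR-Gal4 chimera activity was assessed in HepG2 cells bearing transfected GAL4-UAS reporters. After 24 h dosing, total RNA underwent RT-PCR, fluorescent primer extension and HpaI digestion before capillary electrophoresis, with gain of signal scored against DMSO.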

Results filed as inconclusive are left out. Activity calls are given as the source filed them. Rule for the calls, unless noted: active = hit-call score of the fitted dose curve at least 0.9, where 1 is the maximum; inactive = score below 0.9.

The term AC50 denotes the concentration at which the activity in the assay is half-maximal.

Sequence of Paired box protein Pax-6 (Homo sapiens) (P26367 whole entry, looked up): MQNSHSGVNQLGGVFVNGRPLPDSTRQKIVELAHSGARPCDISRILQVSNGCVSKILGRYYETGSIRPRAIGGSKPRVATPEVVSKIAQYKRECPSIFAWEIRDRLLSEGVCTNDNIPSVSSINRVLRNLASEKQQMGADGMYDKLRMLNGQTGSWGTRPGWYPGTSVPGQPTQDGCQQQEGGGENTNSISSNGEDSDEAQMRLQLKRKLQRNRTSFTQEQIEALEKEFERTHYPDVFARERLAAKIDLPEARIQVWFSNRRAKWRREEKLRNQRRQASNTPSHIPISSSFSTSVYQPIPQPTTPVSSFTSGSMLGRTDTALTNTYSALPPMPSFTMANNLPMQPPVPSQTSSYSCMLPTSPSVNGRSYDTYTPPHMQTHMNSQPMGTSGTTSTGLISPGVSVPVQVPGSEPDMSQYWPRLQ
Sequence of X-box-binding protein 1 (Homo sapiens) (P17861 whole entry, looked up): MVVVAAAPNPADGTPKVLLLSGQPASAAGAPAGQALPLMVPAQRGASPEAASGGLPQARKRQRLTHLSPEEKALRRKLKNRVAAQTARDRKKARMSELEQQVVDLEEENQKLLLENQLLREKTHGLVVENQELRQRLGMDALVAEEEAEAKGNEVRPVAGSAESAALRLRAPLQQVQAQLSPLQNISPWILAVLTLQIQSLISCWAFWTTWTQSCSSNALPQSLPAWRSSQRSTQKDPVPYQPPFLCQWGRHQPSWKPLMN
Sequence of Signal transducer and activator of transcription 3 (Homo sapiens) (P40763 whole entry, looked up, the tested form may be a part): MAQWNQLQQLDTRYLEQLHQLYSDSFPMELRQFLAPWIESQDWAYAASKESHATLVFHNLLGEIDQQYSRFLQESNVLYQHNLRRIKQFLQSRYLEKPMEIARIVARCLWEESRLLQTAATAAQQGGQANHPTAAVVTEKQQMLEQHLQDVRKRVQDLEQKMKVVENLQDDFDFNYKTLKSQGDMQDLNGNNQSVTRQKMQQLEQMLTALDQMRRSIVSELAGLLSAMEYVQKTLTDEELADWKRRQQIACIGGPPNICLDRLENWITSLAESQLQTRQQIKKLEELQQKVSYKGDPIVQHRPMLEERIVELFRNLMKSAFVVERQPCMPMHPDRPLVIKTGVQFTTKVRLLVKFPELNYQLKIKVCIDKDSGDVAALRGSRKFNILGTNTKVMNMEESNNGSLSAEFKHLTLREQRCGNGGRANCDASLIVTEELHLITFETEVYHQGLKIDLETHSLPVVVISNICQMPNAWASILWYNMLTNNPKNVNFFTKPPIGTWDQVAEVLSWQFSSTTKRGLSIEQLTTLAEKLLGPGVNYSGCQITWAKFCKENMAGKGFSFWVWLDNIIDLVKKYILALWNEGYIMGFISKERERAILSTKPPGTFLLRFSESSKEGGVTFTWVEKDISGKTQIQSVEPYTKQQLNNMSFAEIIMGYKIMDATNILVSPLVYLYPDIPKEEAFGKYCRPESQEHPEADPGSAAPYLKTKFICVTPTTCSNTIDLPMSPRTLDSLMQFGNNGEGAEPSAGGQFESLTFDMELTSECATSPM
Sequence of Estrogen-related receptor gamma (Homo sapiens) (P62508 whole entry, looked up, the tested form may be a part): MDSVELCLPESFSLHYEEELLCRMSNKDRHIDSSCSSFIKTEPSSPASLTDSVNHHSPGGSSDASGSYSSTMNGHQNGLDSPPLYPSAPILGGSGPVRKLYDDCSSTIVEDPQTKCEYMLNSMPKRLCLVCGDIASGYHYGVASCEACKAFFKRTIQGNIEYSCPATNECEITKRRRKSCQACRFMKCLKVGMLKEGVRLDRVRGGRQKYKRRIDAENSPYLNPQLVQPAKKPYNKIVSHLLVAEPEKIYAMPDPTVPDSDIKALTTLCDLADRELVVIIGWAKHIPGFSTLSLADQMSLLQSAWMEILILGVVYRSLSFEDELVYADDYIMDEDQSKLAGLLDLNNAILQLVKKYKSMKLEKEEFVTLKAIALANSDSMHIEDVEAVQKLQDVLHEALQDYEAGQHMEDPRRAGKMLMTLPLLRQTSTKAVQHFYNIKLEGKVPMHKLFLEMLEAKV

For the compound `C=C[Si](OCC)(OCC)OCC`, the compound was classed as inactive in experiment [1], in [3], in [4], in [5], in experiment [6] and in experiment [7]. Besides, the compound was called inactive in [8], in experiment [9], in experiment [10], in experiment [11], in experiment [12] and in experiment [13]. The compound was classed as inactive in [14] and in experiment [15]. Further, the AC50 in experiment [2] is 5.48 µM (active).
For `COc1cc(C(C)(C)C)c(O)c(C(C)(C)C)c1`, the call in [1], in experiment [3], in [4], in experiment [5], in experiment [6] and in [7] was inactive. Besides, the outcome in experiment [8], in experiment [9], in experiment [10], in [11], in experiment [12] and in experiment [13] was inactive. Moreover, the result in experiment [14], in [15] and in [16] was inactive. In experiment [2], the AC50 is 2.09 µM (active).
Turning to `C=CC(C)(C)O`, the call in experiment [1], in experiment [2], in experiment [3], in experiment [4], in [5] and in [6] was inactive. Also, the outcome in [7], in experiment [8], in experiment [9], in experiment [10], in experiment [11] and in experiment [12] was inactive. Besides, the compound was classed as inactive in [13], in [14] and in experiment [15].
For the compound `N#Cc1nc(Cl)c(Cl)c(Cl)c1Cl`, the AC50 in experiment [1] was 5.32 µM (active); in experiment [2] it was 5.5 µM (active); in [5] it was 5.26 µM (active); in experiment [7], 5.74 µM (active); in [10], 3.82 µM (active); in experiment [13] it was 4.14 µM (active). Besides, the outcome in [3], in experiment [4], in experiment [6], in experiment [8], in experiment [9] and in [11] was inactive. For the same compound, the call in experiment [12] and in experiment [16] was inactive.
